Unmarked numbers belong to inactive results.
Each target was assayed with C#CCNC(=O)CCSSCCC(=O)NCCc1ccc(C=O)c(C=O)c1 (assay: lysine labeling ratio R10:1 (500 µM / 50 µM probe), SILAC-ABPP in living cells; higher = lower intrinsic lysine reactivity toward the probe, active = 2 or less). Conditions: HeLa; probe concentrations 500 vs 50 µM.
Procedure, shortened: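 Each lysine carries an R value: the filtered median of MS1 peptide ratios of high probe to low probe, with the median then taken over forward and reverse replicates. These came from living SILAC light and heavy HeLa cells in PBS at room temperature labelled with an alkyne-tagged, disulfide-linked lysine probe at 500 µM or 50 µM, in forward and reverse swaps. The lysates were mixed, clicked to biotin-azide, trypsin-digested, captured on neutravidin, released by DTT, alkylated and run by LC-MS/MS on a TIMS-TOF Pro. The highest value allowed is 20.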
UniProt Q15149, sequence (Q15149 whole entry): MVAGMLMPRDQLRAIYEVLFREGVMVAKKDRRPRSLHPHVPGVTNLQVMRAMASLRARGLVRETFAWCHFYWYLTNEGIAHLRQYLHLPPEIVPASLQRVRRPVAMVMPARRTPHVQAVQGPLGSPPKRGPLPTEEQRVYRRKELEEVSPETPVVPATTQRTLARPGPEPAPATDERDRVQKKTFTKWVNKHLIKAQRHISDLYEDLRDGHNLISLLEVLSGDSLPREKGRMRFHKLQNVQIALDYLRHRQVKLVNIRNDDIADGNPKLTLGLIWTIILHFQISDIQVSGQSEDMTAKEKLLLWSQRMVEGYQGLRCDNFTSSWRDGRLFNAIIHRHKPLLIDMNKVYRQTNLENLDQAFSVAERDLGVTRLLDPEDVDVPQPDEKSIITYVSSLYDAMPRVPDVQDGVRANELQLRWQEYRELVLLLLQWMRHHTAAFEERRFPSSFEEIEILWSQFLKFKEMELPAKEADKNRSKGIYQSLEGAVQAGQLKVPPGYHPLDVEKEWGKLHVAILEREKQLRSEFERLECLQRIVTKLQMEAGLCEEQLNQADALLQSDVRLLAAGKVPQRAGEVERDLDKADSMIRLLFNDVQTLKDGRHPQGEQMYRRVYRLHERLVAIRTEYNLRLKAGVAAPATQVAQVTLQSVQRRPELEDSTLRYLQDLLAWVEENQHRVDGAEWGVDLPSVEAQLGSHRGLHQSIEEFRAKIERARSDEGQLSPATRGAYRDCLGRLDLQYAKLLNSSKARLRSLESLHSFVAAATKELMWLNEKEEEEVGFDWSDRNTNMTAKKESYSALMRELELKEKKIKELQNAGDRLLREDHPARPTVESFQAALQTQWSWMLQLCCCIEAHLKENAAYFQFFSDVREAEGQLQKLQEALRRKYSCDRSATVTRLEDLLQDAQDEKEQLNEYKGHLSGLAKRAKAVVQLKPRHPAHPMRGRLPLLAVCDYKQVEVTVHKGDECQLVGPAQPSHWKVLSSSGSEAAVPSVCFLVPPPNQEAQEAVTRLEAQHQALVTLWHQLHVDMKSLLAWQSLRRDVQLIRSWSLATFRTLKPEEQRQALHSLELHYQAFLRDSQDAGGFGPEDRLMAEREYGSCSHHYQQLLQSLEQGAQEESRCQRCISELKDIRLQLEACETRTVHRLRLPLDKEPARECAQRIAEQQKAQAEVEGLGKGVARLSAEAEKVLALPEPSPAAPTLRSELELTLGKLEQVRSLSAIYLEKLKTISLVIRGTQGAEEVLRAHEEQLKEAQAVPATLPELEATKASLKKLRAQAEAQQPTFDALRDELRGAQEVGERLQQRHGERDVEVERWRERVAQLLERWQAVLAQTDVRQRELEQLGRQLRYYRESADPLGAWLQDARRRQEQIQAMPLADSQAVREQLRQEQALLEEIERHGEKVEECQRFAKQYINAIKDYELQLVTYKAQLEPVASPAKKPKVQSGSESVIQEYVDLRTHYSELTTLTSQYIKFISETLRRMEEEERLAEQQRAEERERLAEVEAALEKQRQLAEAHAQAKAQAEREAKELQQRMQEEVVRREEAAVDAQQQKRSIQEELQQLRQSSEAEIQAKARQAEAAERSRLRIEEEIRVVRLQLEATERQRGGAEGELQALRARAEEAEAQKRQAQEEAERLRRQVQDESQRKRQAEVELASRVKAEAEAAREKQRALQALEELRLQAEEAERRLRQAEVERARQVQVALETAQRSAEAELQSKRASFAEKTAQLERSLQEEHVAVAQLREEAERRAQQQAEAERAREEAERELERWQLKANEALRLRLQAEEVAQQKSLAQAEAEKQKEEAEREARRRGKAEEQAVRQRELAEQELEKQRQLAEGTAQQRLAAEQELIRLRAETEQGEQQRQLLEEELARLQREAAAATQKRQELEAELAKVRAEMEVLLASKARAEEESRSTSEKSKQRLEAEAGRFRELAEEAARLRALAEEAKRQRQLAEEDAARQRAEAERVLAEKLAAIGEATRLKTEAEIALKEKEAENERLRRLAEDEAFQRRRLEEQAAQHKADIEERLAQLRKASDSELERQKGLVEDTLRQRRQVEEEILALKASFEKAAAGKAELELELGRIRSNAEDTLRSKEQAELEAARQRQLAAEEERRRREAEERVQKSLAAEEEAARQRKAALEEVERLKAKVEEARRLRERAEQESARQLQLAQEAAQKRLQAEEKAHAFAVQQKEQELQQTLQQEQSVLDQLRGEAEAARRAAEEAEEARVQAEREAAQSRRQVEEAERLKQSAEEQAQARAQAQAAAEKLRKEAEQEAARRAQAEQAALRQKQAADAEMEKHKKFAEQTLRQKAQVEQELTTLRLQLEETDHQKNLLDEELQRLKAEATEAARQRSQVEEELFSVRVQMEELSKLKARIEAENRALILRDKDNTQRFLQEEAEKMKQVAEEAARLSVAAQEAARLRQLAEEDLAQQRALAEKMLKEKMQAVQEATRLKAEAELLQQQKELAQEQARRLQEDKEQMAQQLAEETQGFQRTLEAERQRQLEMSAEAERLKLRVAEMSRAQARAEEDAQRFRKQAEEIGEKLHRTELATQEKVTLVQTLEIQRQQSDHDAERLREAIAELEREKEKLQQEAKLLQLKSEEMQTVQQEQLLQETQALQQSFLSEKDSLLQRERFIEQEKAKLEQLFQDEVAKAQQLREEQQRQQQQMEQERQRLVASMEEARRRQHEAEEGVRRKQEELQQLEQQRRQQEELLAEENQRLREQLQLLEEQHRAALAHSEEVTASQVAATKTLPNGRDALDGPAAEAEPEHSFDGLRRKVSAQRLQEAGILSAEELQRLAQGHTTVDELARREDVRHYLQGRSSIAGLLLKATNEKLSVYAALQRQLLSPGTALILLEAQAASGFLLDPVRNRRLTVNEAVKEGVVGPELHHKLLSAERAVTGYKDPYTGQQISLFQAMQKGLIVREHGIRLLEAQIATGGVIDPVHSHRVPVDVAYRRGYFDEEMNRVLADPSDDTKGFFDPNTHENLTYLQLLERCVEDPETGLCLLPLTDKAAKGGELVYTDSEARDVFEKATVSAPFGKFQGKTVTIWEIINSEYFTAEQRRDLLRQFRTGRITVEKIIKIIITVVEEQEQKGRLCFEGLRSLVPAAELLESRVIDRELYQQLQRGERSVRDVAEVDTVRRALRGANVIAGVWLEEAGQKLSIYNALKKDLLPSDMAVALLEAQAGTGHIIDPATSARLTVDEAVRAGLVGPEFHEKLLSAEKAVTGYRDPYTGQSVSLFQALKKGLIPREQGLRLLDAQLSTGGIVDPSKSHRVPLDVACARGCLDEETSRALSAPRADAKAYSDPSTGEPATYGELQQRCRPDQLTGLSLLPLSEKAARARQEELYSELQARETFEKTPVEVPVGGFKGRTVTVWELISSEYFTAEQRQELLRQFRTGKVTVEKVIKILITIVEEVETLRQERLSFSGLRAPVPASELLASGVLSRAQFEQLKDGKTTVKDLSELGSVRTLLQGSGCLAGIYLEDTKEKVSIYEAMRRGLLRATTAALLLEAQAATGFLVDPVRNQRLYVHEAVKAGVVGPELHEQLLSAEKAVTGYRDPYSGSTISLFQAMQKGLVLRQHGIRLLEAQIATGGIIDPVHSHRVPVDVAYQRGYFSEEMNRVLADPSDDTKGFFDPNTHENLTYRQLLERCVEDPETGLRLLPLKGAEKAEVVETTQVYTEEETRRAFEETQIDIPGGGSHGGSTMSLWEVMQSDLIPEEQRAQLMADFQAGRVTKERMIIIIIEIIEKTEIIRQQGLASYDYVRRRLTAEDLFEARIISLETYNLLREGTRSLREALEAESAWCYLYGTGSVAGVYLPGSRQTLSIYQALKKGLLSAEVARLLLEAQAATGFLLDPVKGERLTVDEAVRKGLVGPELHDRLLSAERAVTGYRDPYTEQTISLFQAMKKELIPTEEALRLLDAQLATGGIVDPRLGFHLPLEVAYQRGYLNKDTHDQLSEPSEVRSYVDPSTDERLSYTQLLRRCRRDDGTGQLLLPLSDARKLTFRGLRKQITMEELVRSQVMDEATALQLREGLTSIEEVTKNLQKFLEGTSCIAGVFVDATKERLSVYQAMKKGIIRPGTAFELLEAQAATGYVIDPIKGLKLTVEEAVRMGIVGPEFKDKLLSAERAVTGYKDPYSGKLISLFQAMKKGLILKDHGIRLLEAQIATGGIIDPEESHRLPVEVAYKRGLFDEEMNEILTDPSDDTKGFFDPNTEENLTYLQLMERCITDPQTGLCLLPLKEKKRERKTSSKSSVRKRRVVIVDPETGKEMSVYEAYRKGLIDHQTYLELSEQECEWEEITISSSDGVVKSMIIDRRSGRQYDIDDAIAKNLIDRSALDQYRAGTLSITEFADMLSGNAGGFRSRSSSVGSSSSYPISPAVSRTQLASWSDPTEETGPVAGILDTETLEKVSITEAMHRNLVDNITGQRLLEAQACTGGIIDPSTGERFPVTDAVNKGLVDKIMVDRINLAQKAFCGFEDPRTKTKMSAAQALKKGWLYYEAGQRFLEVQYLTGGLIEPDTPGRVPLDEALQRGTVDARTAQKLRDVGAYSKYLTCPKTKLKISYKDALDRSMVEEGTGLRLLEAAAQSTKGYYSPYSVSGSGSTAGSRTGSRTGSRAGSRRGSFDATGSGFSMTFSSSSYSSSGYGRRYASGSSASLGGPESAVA
UniProt P37802, sequence (P37802 whole entry): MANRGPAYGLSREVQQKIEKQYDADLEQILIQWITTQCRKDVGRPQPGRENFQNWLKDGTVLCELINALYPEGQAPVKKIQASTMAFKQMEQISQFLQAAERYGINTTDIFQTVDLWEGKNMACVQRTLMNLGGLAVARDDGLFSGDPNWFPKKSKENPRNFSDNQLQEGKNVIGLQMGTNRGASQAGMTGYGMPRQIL
UniProt P37108, sequence (P37108 whole entry): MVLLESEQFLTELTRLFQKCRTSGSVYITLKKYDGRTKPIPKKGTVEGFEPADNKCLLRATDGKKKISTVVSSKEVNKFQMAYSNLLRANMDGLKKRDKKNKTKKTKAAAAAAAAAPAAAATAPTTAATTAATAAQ
With “SDC4 (lysine site: K104) (UniProt P31431)” the “lysine labeling ratio R10:1” value was 3.81. For UniProt Q15149 (lysine site: K923), the “lysine labeling ratio R10:1” value was 9.2. “ITGA2 (lysine site: K884) (UniProt P17301)” was tested, and the “lysine labeling ratio R10:1” value was 1.93 (active). In the case of “CACNA2D1 (lysine site: K1048) (UniProt P54289)”, the “lysine labeling ratio R10:1” value is reported as 6.59. For “TAGLN2 (lysine site: K154) (UniProt P37802)”, the “lysine labeling ratio R10:1” value was 1.43 (active). For “MAN1B1 (lysine site: K354) (UniProt Q9UKM7)”, the “lysine labeling ratio R10:1” value was 2.81. In the case of “ABCB1 (lysine site: K748) (UniProt P08183)”, the “lysine labeling ratio R10:1” value is reported as 1.52 (active). For “FLNB (lysine site: K2470) (UniProt O75369)”, the “lysine labeling ratio R10:1” value was 1.78 (active). For “LRP8 (lysine site: K567) (UniProt Q14114)”, the “lysine labeling ratio R10:1” value was 1.53 (active). UniProt Q8WXI7 (lysine site: K13246) was tested, and the “lysine labeling ratio R10:1” value was 5.01. “SRP14 (lysine site: K55) (UniProt P37108)” was tested, and the “lysine labeling ratio R10:1” value was 1.02 (active). With UniProt Q8WXI7 (lysine site: K13985) the “lysine labeling ratio R10:1” value was 7.69. In the case of UniProt Q15149 (lysine site: K1886), the “lysine labeling ratio R10:1” value is reported as 1.49 (active). “TXLNA (lysine site: K256) (UniProt P40222)” was tested, and the “lysine labeling ratio R10:1” value was 3.67. For “DNAJC9 (lysine site: K198) (UniProt Q8WXX5)”, the “lysine labeling ratio R10:1” value was 2.94. “CNN2 (lysine site: K30) (UniProt Q99439)” was tested, and the “lysine labeling ratio R10:1” value was 4.32. With “KPNB1 (lysine site: K211) (UniProt Q14974)” the “lysine labeling ratio R10:1” value was 2.19.

— the supplement of paper PMC11001985
